Source: PubChem (National Center for Advancing Translational Sciences (NCATS))
L3MBTL1 block: qHTS Assay for the Inhibitors of L3MBTL1. AID 485360, 2010. Potency, µM (top dose mostly 57.1 µM), for the others: top-dose activity, negative = inhibition, actives largely listed as inhibitors. 230,000 compounds, 0.66% hits. AlphaScreen L3MBTL1–H3K9me1 peptide binding. Lethal(3)malignant brain tumor-like protein 1 (Homo sapiens), Q9Y468; also: % is scaled to controls: 0 for no effect and ±100 for the full control effect; nearly all actives have a fitted effect of over 60% in size
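First, the protein-peptide complex forms for 30 min at room temperature (L3MBTL1 50 nM, biotinylated H3K9me1 peptide 75 nM). Next, compounds are pin-transferred and incubated 30 min. Finally, AlphaScreen beads are added and read after 30 min.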
JMJD2A Tudor inh: qHTS Assay for Inhibitors of JMJD2A-Tudor Domain. AID 504339, 2011. AlphaScreen JMJD2A-Tudor / H3K4me3 peptide binding. 390,000 compounds, 4.4% hits. Potency, µM (top dose mostly 114 µM), for inactives: at the highest dose activity change, negative = inhibition, hits mostly inhibitors. Lysine-specific demethylase 4A (Homo sapiens), O75164; also: % is scaled to controls: 0 for no effect and ±100 for the full control effect; nearly all actives have a fitted effect of over 50% in size
HP1b chromo inh: HTS for Inhibitors of HP1-beta Chromodomain Interactions with Methylated Histone Tails. 390,000 compounds, 0.56% hits. AID 540317, 2011. AlphaScreen HP1-beta / biotin-H3K9me3 peptide binding. Chromobox protein homolog 1 (Homo sapiens), P83916. Potency, µM (titrated, usually from 114 µM), without a hit: top-dose activity change, negative = inhibition, most hits filed as inhibitors; also: nearly all actives have a fitted effect of over 70% in size
Target sequence (P83916 whole entry, looked up): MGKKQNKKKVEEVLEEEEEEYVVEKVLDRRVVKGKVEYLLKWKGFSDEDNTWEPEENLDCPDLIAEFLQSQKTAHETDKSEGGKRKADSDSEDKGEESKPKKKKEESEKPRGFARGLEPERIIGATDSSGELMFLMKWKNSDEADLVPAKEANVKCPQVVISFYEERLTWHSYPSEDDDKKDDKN
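Compound inhibition of the preformed complex between 50 nM HP1-beta and 50 nM biotinylated H3K9me3 peptide was read by AlphaScreen. Buffer was PBS pH 7.4 with 0.01% Tween-20. Incubations ran 30 min at room temperature, with 10 ug/mL donor/acceptor beads.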
Sfp PPTase inh: qHTS Assay for Inhibitors of Bacillus subtilis Sfp phosphopantetheinyl transferase (PPTase); 4'-phosphopantetheinyl transferase ffp (Bacillus subtilis), Q9F4F7; Biochemical Sfp PPTase activity, qHTS; Potency, µM, inactives show largest response in the series, negative = inhibition, usual class: inhibitors; 310,000 compounds, 3.5% hits;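 also: the enzyme is Sfp with the accession as filed and its product quenches rhodamine fluorescence; 0% = enzyme reaction without inhibitor and -100% = no enzyme wells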
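Buffer: 50 mM Hepes-Na pH 7.6, 10 mM MgCl2, 0.01% Nonidet P-40, 0.01% BSA. Enzyme 15 nM, pre-exposed to compound 15 min; substrates then added and fluorescence change tracked over 30 min.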
BAZ2B block: qHTS Assay for Inhibitors of BAZ2B; AID 504333, 2011; 360,000 compounds, 4.4% hits; AlphaScreen BAZ2B-H3K14Ac peptide displacement; Bromodomain adjacent to zinc finger domain protein 2B (Homo sapiens), Q9UIF8; Potency, µM (highest dose often 114 µM), inactives show top-dose activity change, negative = inhibition, most hits filed as inhibitors; also: % is scaled to controls: 0 for no effect and ±100 for the full control effect; nearly all actives have a fitted effect of over 60% in size
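BAZ2B (50 nM) with biotin-H3(5-23)K14Ac peptide (50 nM) in PBS pH 7.4, 0.01% Tween-20, preformed 30 min, then compound 30 min at room temperature; top concentration 110uM. AlphaScreen streptavidin donor/nickel chelate acceptor beads (10 ug/mL final), 20 min dark, signal read.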
G9a block: qHTS Assay for Inhibitors of Histone Lysine Methyltransferase G9a | Potency, µM (top dose mostly 102 µM), for inactives: at the top dose activity, negative = inhibition, usual class: inhibitors | 350,000 compounds, 8.8% hits | AID 504332, 2011 | G9a H3K9 monomethylation, AlphaScreen, 2 h; also: % is scaled to controls: 0 for no effect and ±100 for the full control effect; nearly all actives have a fitted effect of over 75% in size
Target sequence (Q96KQ7 913-1193 limits assumed): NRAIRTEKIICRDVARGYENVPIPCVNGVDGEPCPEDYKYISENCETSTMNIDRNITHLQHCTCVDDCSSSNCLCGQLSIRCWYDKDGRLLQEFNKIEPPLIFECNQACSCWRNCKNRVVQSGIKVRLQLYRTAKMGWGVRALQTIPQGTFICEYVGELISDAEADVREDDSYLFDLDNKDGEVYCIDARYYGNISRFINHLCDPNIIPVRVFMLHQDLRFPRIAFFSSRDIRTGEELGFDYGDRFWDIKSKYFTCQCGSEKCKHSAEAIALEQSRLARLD
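Compounds were preincubated with 20 nM G9a for 15 min, after which biotinylated H3K9 peptide (500 nM) and SAM (20 uM) started a 2 h room-temperature reaction. Monomethylated product was quantified by antibody-based AlphaScreen chemiluminescence.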
* hit, by the source's call; ? = inconclusive; / = no result shown; ! = not confirmed by another sample; [ ] = remark or other dose. Only some compounds are listed: those with a hit (about 12% of all), similar ones and a draw of the others. Calls follow the shape of the dose curve; as a rule, active = well fitted curve in the direction sought with a large enough effect; inconclusive = small, poorly fitted or top-dose-only effect, or another doubt; inactive = no such curve, though single readings can be large; an effect the other way counts as inactive or inconclusive. Potency is read from the fitted curve at half-maximal effect.

SMILES	L3MBTL1 block	JMJD2A Tudor inh	HP1b chromo inh	Sfp PPTase inh	BAZ2B block	G9a block
CCN(C(=O)c1cccnc1SC)C12CC3CC(CC(C3)C1)C2	/	8%	31%	11%	-3%	3%
O=C(NNC(=S)Nc1ccccc1)NNC(=S)Nc1ccccc1	-17%	-26%	6%	7%	-20%	14µM*
CC(N)CCCP(=O)(O)O (stereo not drawn)	/	/	/	-12%	/	8%[59 µM]
CCCCn1c(N)c(N(CCOC)C(=O)c2c(-c3ccccc3)noc2C)c(=O)[nH]c1=O	6%	-16%	22%	/	8%	1%[0.501 µM]
C=CCn1c(-c2ccc3ncccc3c2)n[nH]c1=S	/	7.1µM*	8%	-10%	5%	7.9µM*
Cc1ccc(S(=O)(=O)NCC(=O)N2CCN(c3ccc(F)cc3)CC2)cc1	/	-14%	10%	6%	-38%	?
C=CCN1C(=O)[C@@H]2Cc3c([nH]c4ccccc34)C(c3ccc(O)cc3)N2C1=S (stereo partly drawn)	/	?	3%	11%	?	45µM*
COc1cccc(OC(=O)CSc2nnc(-c3cccs3)o2)c1	/	-11%	49%	/	?	?
CCc1ccccc1N1C(=O)[C@@H]2Cc3ccccc3CN2C1=O	6%	10%	48%	21%	1%	/
S=C(NCCCc1cnc[nH]1)NCCCN(Cc1ccc(Cl)cc1)c1ccc(Br)cn1	/	50µM*	/	/	/	/
CCC(C(=O)OC)n1nnc2sc(-c3ccccc3)cc2c1=O (stereo not drawn)	/	5%	70%	/	6%	14%[59 µM]
COC(=O)c1ccccc1NC1=C/C(=N\S(=O)(=O)c2cccs2)c2ccccc2C1=O	/	4µM*	7.1µM*	18%	1.4µM*	1.8µM*
COC(=O)/C=C/c1c(C)nc(NCc2ccccc2)nc1Cl	/	-25%	3%	0%	?	50µM*
COc1cccc(C(=O)/C=C2\NCCc3cc(OC)c(OC)cc32)c1	/	?	-20%	3%	?	50µM*
[O-]/C(=C(\C(=S)Nc1ccc(Cl)cc1)[n+]1ccccc1)c1ccc(OC(F)F)cc1	-12%	?	-18%	50µM*	?	11µM*
O=C(NCCc1ccccc1F)c1cccc2cccnc12	/	-36%	35%	-18%	-28%	?
C/C=C/Cn1c(SCc2ccc(C)cc2)nc2c1c(=O)[nH]c(=O)n2C	-1%	-20%	-13%	-18%	-5%	25µM*
COc1cc(OC)cc(C(=O)NNC(=O)CCC2CCCC2)c1	3%	1%	22%	/	/	/
Cc1cnc(CNC(=O)CC2C(=O)NCCN2Cc2ccccc2C(F)(F)F)cn1 (stereo not drawn)	/	-5%	62%	2%	-23%	32µM*
CC(NCC1(N2CCOCC2)CCCCC1)C(=O)Nc1ccc(Cl)cc1Cl (stereo not drawn)	/	-15%	2%	56µM*	50µM*	32µM*
Cc1ccc(/C=N/Nc2nc(C)cc(C)n2)cc1	-1%	-8%	35%	79µM*	-24%	?
CN(CC(=O)Nc1c(Cl)cccc1Cl)C(=O)Cc1cccs1	-10%	-3%	33%	/	3%	-6%[12.7 µM]
O=C(c1ccccc1)N1CCN(c2ccc([N+](=O)[O-])cc2-n2cccc2)CC1	/	?	19%	-9%	28µM*	/
